# Data reported in PubChem BioAssay (EPA / NIEHS).
# Active and inactive are the calls of the source. How the source made its calls: active means hit-call score of the fitted dose curve at least 0.9, where 1 is the maximum; inactive means score below 0.9.
# Key:
# [1] = read-out: Intercellular Adhesion Molecule 1 (ICAM1), ICAM1 (gene 3383); assay: BSK_3C_ICAM1: BioMAP Diversity Plus: 3C Assay for Intercellular Adhesion Molecule 1 (ICAM1) Biomarker Activity (AID 2283003); conditions: primary human endothelial cells (HUVEC); actives raise or lower the signal
# In short: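 Primary human umbilical vein endothelial cells in the BioMAP 3C system were exposed to chemicals for 24 h, then ICAM-1 was quantified by ELISA. Activity was fitted bidirectionally against the DMSO negative control baseline.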
# [2] = BSK_3C_Proliferation: Cell Proliferation Assessment in the BioMAP Diversity Plus: 3C Assay (AID 2283006); conditions: primary human endothelial cells (HUVEC);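 further: potency may reflect either rise or fall in cell number versus DMSO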
# In short: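 Human umbilical vein endothelial cells were grown sub-confluent and exposed to chemical for 48 h, then fixed with 10% TCA and stained with 0.1% sulforhodamine B; absorbance at 560 nm gave relative cell number, fitted bidirectionally against DMSO baseline.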
# [3] = read-out: E-selectin (Homo sapiens) (UniProt P16581); assay: BSK_3C_Eselectin: BioMAP Diversity Plus: 3C Assay for Eselectin Biomarker Activity (AID 2283015); conditions: primary human endothelial cells (HUVEC); actives raise or lower the signal
# In short: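 Primary human umbilical vein endothelial cells (3C system) were dosed with chemical and cell-surface E-selectin measured by ELISA 24 h later. Bidirectional curve fitting used DMSO as negative control and baseline.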
# [4] = read-out: Matrix Metallopeptidase 1 (MMP1), MMP1 (gene 4312); assay: BSK_BE3C_MMP1: BioMAP Diversity Plus: BE3C Assay for Matrix Metallopeptidase 1 (MMP1) Biomarker Activity (AID 2283024); conditions: primary human bronchial epithelial cells; actives raise or lower the signal
# In short: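 Primary human bronchial epithelial cells were dosed with test chemicals, and MMP1 levels were measured by ELISA 24 h later. Data were fitted bidirectionally against DMSO as the negative control and activity baseline.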
# [5] = BSK_BE3C_SRB: Viability Assessment in the BioMAP Diversity Plus: BE3C Assay (AID 2283028); conditions: primary human bronchial epithelial cells;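 further: fitted both ways so AC50 may mark signal gain or loss versus DMSO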
# In short: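 Human primary bronchial epithelial cells were exposed to test chemicals for 24 h. Total protein in parallel cultures was then measured by staining with 0.1% sulforhodamine B after 10% TCA fixation, with absorbance read at 560 nm. Activity was fitted bidirectionally against DMSO.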
# [6] = read-out: Thrombomodulin, THBD (gene 7056); assay: BSK_3C_Thrombomodulin: BioMAP Diversity Plus: 3C Assay for Thrombomodulin Biomarker Activity (AID 2283029); conditions: primary human endothelial cells (HUVEC); actives raise or lower the signal
# In short: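 Primary human umbilical vein endothelial cells (3C system) were exposed to chemical for 24 h, then thrombomodulin levels were measured by ELISA. Activity was fitted bidirectionally against the DMSO negative control as baseline.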
# [7] = read-out: Human Leukocyte Antigen - DR isotype (HLADR), HLA-DRA (gene 3122); assay: BSK_BE3C_HLADR: BioMAP Diversity Plus: BE3C Assay for Human Leukocyte Antigen - DR isotype (HLADR) Biomarker Activity (AID 2283032); conditions: primary human bronchial epithelial cells; actives raise or lower the signal
# In short: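 Human primary bronchial epithelial cells in the BE3C system were exposed to chemicals for 24 h, after which HLA-DR levels were quantified by ELISA. Activity was fitted bidirectionally, gain or loss of signal, against DMSO as negative control and baseline.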
# [8] = read-out: Vascular cell adhesion molecule 1 (VCAM1), VCAM1 (gene 7412); assay: BSK_4H_VCAM1: BioMAP Diversity Plus: 4H Assay for Vascular cell adhesion molecule 1 (VCAM1) Biomarker Activity (AID 2283033); conditions: primary human endothelial cells (HUVEC); actives raise or lower the signal
# In short: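 Primary human umbilical vein endothelial cells were exposed to chemicals for 24 h, after which VCAM-1 was quantified by ELISA. Responses were fitted bidirectionally against DMSO as negative control and activity baseline.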
# [9] = read-out: Interferon-gamma inducible Protein 10 (IP10), CXCL10 (gene 3627); assay: BSK_BE3C_IP10: BioMAP Diversity Plus: BE3C Assay for Interferon-gamma inducible Protein 10 (IP10) Biomarker Activity (AID 2283034); conditions: primary human bronchial epithelial cells; actives raise or lower the signal
# In short: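 Human primary bronchial epithelial cells were exposed to chemicals for 24 hours, after which IP-10 levels were measured by ELISA. Data were fitted bidirectionally against DMSO, which served as the negative control and activity baseline.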
# [10] = read-out: Urokinase-type plasminogen activator receptor (uPAR), PLAUR (gene 5329); assay: BSK_BE3C_uPAR: BioMAP Diversity Plus: BE3C Assay for Urokinase-type plasminogen activator receptor (uPAR) Biomarker Activity (AID 2283039); conditions: primary human bronchial epithelial cells; actives raise or lower the signal
# In short: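 Primary human bronchial epithelial cells were dosed with chemical and harvested 24 h later; uPAR was quantified by ELISA. Activity was fitted bidirectionally against DMSO as negative control and baseline.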
# [11] = read-out: Interleukin-6 (IL6), IL6 (gene 3569); assay: BSK_CASM3C_IL6: BioMAP Diversity Plus: CASM3C Assay for Interleukin-6 (IL6) Biomarker Activity for (AID 2283040); conditions: primary human coronary artery smooth muscle cells; actives raise or lower the signal
# [12] = read-out: Interleukin-8 (IL8), CXCL8 (gene 3576); assay: BSK_CASM3C_IL8: BioMAP Diversity Plus: CASM3C Assay for Interleukin-8 (IL8) Biomarker Activity (AID 2283042); conditions: primary human coronary artery smooth muscle cells; actives raise or lower the signal;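 further: IL-8 protein level quantified by ELISA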
# [13] = read-out: Human Leukocyte Antigen - DR isotype (HLADR), HLA-DRA (gene 3122); assay: BSK_CASM3C_HLADR: BioMAP Diversity Plus: CASM3C Assay for Human Leukocyte Antigen - DR isotype (HLADR) Biomarker Activity (AID 2283043); conditions: primary human coronary artery smooth muscle cells; actives raise or lower the signal;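 further: cell-surface HLA-DR protein level quantified by ELISA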
# [14] = read-out: Monocyte Chemoattractant Protein-1 (MCP1), CCL2 (gene 6347); assay: BSK_CASM3C_MCP1: BioMAP Diversity Plus: CASM3C Assay for Monocyte Chemoattractant Protein-1 (MCP1) Biomarker Activity (AID 2283046); conditions: primary human coronary artery smooth muscle cells; actives raise or lower the signal;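 further: MCP-1 level quantified by ELISA 24 h after dosing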
# [15] = BSK_CASM3C_Proliferation: Cell Proliferation Assessment in the BioMAP Diversity Plus: CASM3C Assay (AID 2283047); conditions: primary human coronary artery smooth muscle cells;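 further: sulforhodamine B total protein stain as relative cell number at 560 nm; sub-confluent cells exposed 48 h before staining; fitted both ways against DMSO so gain or loss of cell number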
# [16] = read-out: serum amyloid A (SAA), SAA1 (gene 6288); assay: BSK_CASM3C_SAA: BioMAP Diversity Plus: CASM3C Assay for serum amyloid A (SAA) Biomarker Activity (AID 2283049); conditions: primary human coronary artery smooth muscle cells; actives raise or lower the signal;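 further: SAA protein level quantified by ELISA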
# [17] = read-out: Tissue Factor, F3 (gene 2152); assay: BSK_CASM3C_TissueFactor: BioMAP Diversity Plus: CASM3C Assay for Tissue Factor Biomarker Activity (AID 2283052); conditions: primary human coronary artery smooth muscle cells; actives raise or lower the signal;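 further: cell surface tissue factor protein level read by ELISA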
# [18] = read-out: Interferon-gamma inducible Protein 10 (IP10), CXCL10 (gene 3627); assay: BSK_hDFCGF_IP10: BioMAP Diversity Plus: hDFCGF Assay for Interferon-gamma inducible Protein 10 (IP10) Biomarker Activity (AID 2283053); conditions: primary human foreskin fibroblasts; actives raise or lower the signal
# In short: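 Human foreskin fibroblast primary cells (hDFCGF system) were dosed with chemical and assayed at 24 h; IP-10 measured by ELISA. Activity fitted bidirectionally relative to DMSO negative control as baseline.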
# [19] = read-out: Urokinase-type plasminogen activator receptor (uPAR), PLAUR (gene 5329); assay: BSK_CASM3C_uPAR: BioMAP Diversity Plus: CASM3C Assay for Urokinase-type plasminogen activator receptor (uPAR) Biomarker Activity (AID 2283054); conditions: primary human coronary artery smooth muscle cells; actives raise or lower the signal;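 further: cell-surface uPAR protein level quantified by ELISA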
# [20] = read-out: Collagen III, COL3A1 (gene 1281); assay: BSK_hDFCGF_CollagenIII: BioMAP Diversity Plus: hDFCGF Assay for Collagen III Biomarker Activity (AID 2283056); conditions: primary human foreskin fibroblasts; actives raise or lower the signal
# In short: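 Human foreskin primary fibroblasts were exposed to test chemicals for 24 h, after which collagen III was quantified by ELISA. Activity was fitted bidirectionally against DMSO as negative control and baseline.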
# E-selectin (Homo sapiens), sequence (P16581 whole entry, looked up): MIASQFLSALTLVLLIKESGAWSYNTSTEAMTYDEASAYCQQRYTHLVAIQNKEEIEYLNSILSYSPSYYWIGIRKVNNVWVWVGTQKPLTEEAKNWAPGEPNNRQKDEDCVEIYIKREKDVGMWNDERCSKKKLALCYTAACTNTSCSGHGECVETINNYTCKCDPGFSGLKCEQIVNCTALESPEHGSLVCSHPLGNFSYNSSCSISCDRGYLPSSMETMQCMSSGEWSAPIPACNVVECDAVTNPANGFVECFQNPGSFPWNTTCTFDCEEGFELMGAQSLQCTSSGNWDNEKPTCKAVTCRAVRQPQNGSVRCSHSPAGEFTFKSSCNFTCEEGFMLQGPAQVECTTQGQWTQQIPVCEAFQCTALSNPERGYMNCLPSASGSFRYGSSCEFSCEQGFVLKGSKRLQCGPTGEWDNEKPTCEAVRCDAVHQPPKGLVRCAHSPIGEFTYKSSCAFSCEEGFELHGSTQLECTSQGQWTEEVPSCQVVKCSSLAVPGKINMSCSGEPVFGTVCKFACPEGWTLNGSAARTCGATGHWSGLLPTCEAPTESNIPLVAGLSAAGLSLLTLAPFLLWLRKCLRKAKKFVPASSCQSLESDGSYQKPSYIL
smiles,measurement,setting,value
CC(C)(c1cc(Cl)c(O)c(Cl)c1)c1cc(Cl)c(O)c(Cl)c1,AC50,[1],29.4 µM (active)
same,AC50,[2],15.2 µM (active)
same,AC50,[3],12 µM (active)
same,AC50,[4],9.58 µM (active)
same,AC50,[5],6.38 µM (active)
same,AC50,[6],20 µM (active)
same,AC50,[7],9.27 µM (active)
same,AC50,[8],30.1 µM (active)
same,AC50,[9],7.58 µM (active)
same,AC50,[10],5.31 µM (active)
same,AC50,[11],36.4 µM (active)
same,outcome,[12],inactive
same,AC50,[13],27.9 µM (active)
same,AC50,[14],32.6 µM (active)
same,AC50,[15],32.6 µM (active)
same,AC50,[16],32.1 µM (active)
same,AC50,[17],10.9 µM (active)
same,AC50,[18],11.5 µM (active)
same,AC50,[19],32.5 µM (active)
same,AC50,[20],29.6 µM (active)
